From PMC7819943, “Rice protein-binding microarrays: a tool to detect cis-acting elements near promoter regions in rice”
Whole data set: some 39,000 sequences, median “fluorescence intensity (a.u.)” near 4,300, cut for the highest 2% near 39,000. The sample holds the highest values, similar sequences and a random draw of the others, so the mix is not that of the screen.

Each sequence was assayed against T1, OsSMF1 (Oryza sativa, UniProt Q6ZLB0 1-436) (assay: protein-binding microarray (RPBM); PBS, 2% BSA, 51.3 ng/ul salmon testes DNA, 50 uM zinc acetate, 200 nM TF, 25 C, 1 h; high values mean tight binding). Conditions: protein: recombinant; tags: N-terminal polyhistidine and DsRed monomer fusion (pET32a); chain copies: 2; label: CyDye5-dUTP incorporated in the synthesized complementary strand; 3' TTTTT single-stranded linker to array surface; dsDNA, one strand shown.
T1 sequence: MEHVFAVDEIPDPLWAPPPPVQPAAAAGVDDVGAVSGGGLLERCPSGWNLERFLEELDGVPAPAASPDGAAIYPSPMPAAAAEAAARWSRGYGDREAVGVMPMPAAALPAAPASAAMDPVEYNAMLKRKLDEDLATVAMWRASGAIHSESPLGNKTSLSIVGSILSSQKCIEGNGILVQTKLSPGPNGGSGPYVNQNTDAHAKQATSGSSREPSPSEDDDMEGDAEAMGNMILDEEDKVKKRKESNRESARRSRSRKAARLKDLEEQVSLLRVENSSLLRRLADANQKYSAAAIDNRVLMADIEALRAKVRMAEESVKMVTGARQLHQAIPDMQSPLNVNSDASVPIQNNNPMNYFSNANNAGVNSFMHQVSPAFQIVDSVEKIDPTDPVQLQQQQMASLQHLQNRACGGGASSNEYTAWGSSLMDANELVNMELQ
Summary of the method: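 Polyhistidine-tagged DsRed fusions of transcription factors, joined at the N-terminus, were expressed in E. coli BL21-CodonPlus and isolated on Ni–NTA. They were incubated at 200 nM for 1 h at 25 °C on a custom Agilent array, double-stranded and BSA-blocked, in PBS with 2% BSA, salmon testes DNA and 50 µM zinc acetate. The binding signal is per-feature fluorescence intensity (arbitrary units) read on an Axon 4000B scanner after washing.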

Sequence	binding signal
TTGAATTGCCATTACAAGCAGAAACTGGGTAGCCCAGCAGCGGAGTCACCTAGTGCAG	14600 fluorescence intensity (a.u.)
AGCAAGCAAAGCCGAAGAATTGTTACACGGCCAAAGTGGACGGAGTCACCTAGTGCAG	41200 fluorescence intensity (a.u.)
CTGGATCGAATTGCCACGTAAGCGCCACGTCAGTGCCACACGGAGTCACCTAGTGCAG	20700 fluorescence intensity (a.u.)
TGTGACCGGTTTTGATTAGTTAAGGGACGCCGGGTATCTGCGGAGTCACCTAGTGCAG	31600 fluorescence intensity (a.u.)
ATCTGTCTTTGTTTGAAATCAGATTGGTTCAAAACAAGCGCGGAGTCACCTAGTGCAG	21900 fluorescence intensity (a.u.)
ATCATGTACATCTCATAGTCAACAATATTCATCACAATCTCGGAGTCACCTAGTGCAG	3640 fluorescence intensity (a.u.)
CCGCCGCAGCCGCAGCCGGCCAAGCTGGGCGTCGGCGACACGGAGTCACCTAGTGCAG	39700 fluorescence intensity (a.u.)
CGCCTCTGCGGTCTCCTTCGTCACCCGCGCGTCAACCAACCGGAGTCACCTAGTGCAG	4290 fluorescence intensity (a.u.)
TCAGCTGCGTCACCCGAGTCCTCCACTCGTCTCCGCTATTCGGAGTCACCTAGTGCAG	5650 fluorescence intensity (a.u.)
CAATATGACATTGTATATGTGAATTGAGTGTAACTTGGTTCGGAGTCACCTAGTGCAG	3290 fluorescence intensity (a.u.)
CCCTACGTGCACACATCCAGCTCCATTATATAGCCATTTTCGGAGTCACCTAGTGCAG	54800 fluorescence intensity (a.u.)
TGATTTAAACATGTTATGTAAGGAGAGTTGGAGACAGATACGGAGTCACCTAGTGCAG	22000 fluorescence intensity (a.u.)
TTATTAAGCCTAATTAATCCATCATTAGTAAATATTTACTCGGAGTCACCTAGTGCAG	3780 fluorescence intensity (a.u.)
GCGTGCGCGTCGACGTCGTCACCGCCGTCCACGGCGTAGTCGGAGTCACCTAGTGCAG	5680 fluorescence intensity (a.u.)
CTTCTCTTATTGTTTGTGTCATTTTCATTTATGTCCTTGTCGGAGTCACCTAGTGCAG	3940 fluorescence intensity (a.u.)
TCCTTCTTCTTCTCCTTCCTCACTGCAACACTCTTCGGGGCGGAGTCACCTAGTGCAG	38900 fluorescence intensity (a.u.)
GGCGGCCACGGGCTCCGGCGGAGGGCGGCGTGGTGGCGGCCGGAGTCACCTAGTGCAG	14400 fluorescence intensity (a.u.)
ATACGATACCATAGGTATGTCAGCATGATATATATGTACTCGGAGTCACCTAGTGCAG	3890 fluorescence intensity (a.u.)
GTTGGAGATGCTCTGAGAAACGCATATGTGGATGGTCTTACGGAGTCACCTAGTGCAG	48100 fluorescence intensity (a.u.)
CCGGTCGTCCGTCAGCATCCTCTCTTCCGTTGGTCATCCTCGGAGTCACCTAGTGCAG	4550 fluorescence intensity (a.u.)
CTCCGCCGCTGGCCGCCTTGCCTGCTTGAGAGGAGGAGAGCGGAGTCACCTAGTGCAG	26800 fluorescence intensity (a.u.)
CTGAAAAGTTGTGTGTGTATGACATGTTGATGTGATGGAACGGAGTCACCTAGTGCAG	5180 fluorescence intensity (a.u.)
TCTGGTCTTTCCGCGTGTCGACGACCACGGTGGCGGTGCACGGAGTCACCTAGTGCAG	3540 fluorescence intensity (a.u.)
AGCTAGCTAGCTAACTAGTAAGGAGGTACACGTAGGTAGCCGGAGTCACCTAGTGCAG	6960 fluorescence intensity (a.u.)
TTTTCAATTGTACATTGAGTCATTGACAATGCACAATTTACGGAGTCACCTAGTGCAG	3680 fluorescence intensity (a.u.)
GCCAAGCCAAACCAATCCAAGCCAAGCCAAATGAATGATTCGGAGTCACCTAGTGCAG	3150 fluorescence intensity (a.u.)
GCCCACGCTCACCGACTCCATCGACGTCACGCTCACCGCCCGGAGTCACCTAGTGCAG	5090 fluorescence intensity (a.u.)

Sequence	binding signal
CTGCACCTGCTTGATCTCTTCTATGTCACTGTTCCTCTGACGGAGTCACCTAGTGCAG	3220 fluorescence intensity (a.u.)
TCGATTCCAGCTGTGGCACCCATAGAGAAATGAGCCCGTCCGGAGTCACCTAGTGCAG	56300 fluorescence intensity (a.u.)
GACGGGCGGCGGTGGGGCTGACGCGGGCGACGGAGGGGCTCGGAGTCACCTAGTGCAG	6720 fluorescence intensity (a.u.)
CTCCGTGAGCCCTTCCTCCTCCGCTCCTCTCCTTTCCGCCCGGAGTCACCTAGTGCAG	15600 fluorescence intensity (a.u.)
AGAATTTGTTCGTCACCCATATATCGGCGTCATGACCTCGCGGAGTCACCTAGTGCAG	3510 fluorescence intensity (a.u.)
TTCATTCCCAAATGCCACCCGGGCCCACATGTCAGCCTCACGGAGTCACCTAGTGCAG	4670 fluorescence intensity (a.u.)
CTGACAGCTTTTAGTTCACAAATATCAGTAAGATTTCCCTCGGAGTCACCTAGTGCAG	43200 fluorescence intensity (a.u.)
CAAAAGGACCATGGTGTGTGGATGACATGACTAGTGAGGCCGGAGTCACCTAGTGCAG	4650 fluorescence intensity (a.u.)
AGTAGTATTGGCTTGGGGTGTTGCCACGTCATCACCTGGTCGGAGTCACCTAGTGCAG	55000 fluorescence intensity (a.u.)
TGACATAGAGAGTGATCACAAGCGAAATATTTATTCGGAACGGAGTCACCTAGTGCAG	48300 fluorescence intensity (a.u.)
ATGCACTTCCTGTCACGGTCCGGCCCATCCTAGCTGCCGGCGGAGTCACCTAGTGCAG	3290 fluorescence intensity (a.u.)
CCACACACTTATGAACACGAGTACAGCCGATGCCCTATAACGGAGTCACCTAGTGCAG	3390 fluorescence intensity (a.u.)
CCTACACATATATATATATATATGCATGGCAACTTGGCAACGGAGTCACCTAGTGCAG	3340 fluorescence intensity (a.u.)
AGCCCACGTCCAGCTCACACACGCACCCACAACCGACCCACGGAGTCACCTAGTGCAG	6070 fluorescence intensity (a.u.)
GCGCCGTCGTCGTCGCTGCCGTGGCGCCGCCGCGGCCACCCGGAGTCACCTAGTGCAG	6800 fluorescence intensity (a.u.)
GGGATGGCCAGATTGGAACTCAGCAGACTCGCTGATGACTCGGAGTCACCTAGTGCAG	3800 fluorescence intensity (a.u.)
AAAATTCGAATCAGGCGGAGCCACCTCACCTCGCCGCGGCCGGAGTCACCTAGTGCAG	5020 fluorescence intensity (a.u.)
GCATAAATGATGTGTTTCTGAATCCAATTACACACATGATCGGAGTCACCTAGTGCAG	5020 fluorescence intensity (a.u.)
CGTCGTCGCCGCCGCCGCCCTCTGCGTCGACGCTGCGGCACGGAGTCACCTAGTGCAG	3220 fluorescence intensity (a.u.)
GCGCAAGTTCTCCACAAGCCACCTCGATCGATCTCCATTGCGGAGTCACCTAGTGCAG	3420 fluorescence intensity (a.u.)
CCGTCTTCTTCCTCCACGTTCCTATCCATGGCGCCAGTTCCGGAGTCACCTAGTGCAG	41400 fluorescence intensity (a.u.)
GTATCCATTCCTGCAAATCCAAGTTGGCAATTCCGAGGGCCGGAGTCACCTAGTGCAG	3340 fluorescence intensity (a.u.)
TTCTCAGCCAATCCCCAGCTCACACGTGCCAACTCTTCCACGGAGTCACCTAGTGCAG	7630 fluorescence intensity (a.u.)
ATAACCTAATATAAAGTTCGCTCATATGAAAATTTAAACTCGGAGTCACCTAGTGCAG	51600 fluorescence intensity (a.u.)
CTCCTCACACATTCCCACGCACACATTTCCCCATGCACATCGGAGTCACCTAGTGCAG	3180 fluorescence intensity (a.u.)
TCCCGCAGGAGTTCCACCCACGTGTCATAAACCATTACAGCGGAGTCACCTAGTGCAG	12800 fluorescence intensity (a.u.)
AATCGATTCTCCACTACTCTCTCGTCATTGTTCCCATGTTCGGAGTCACCTAGTGCAG	3270 fluorescence intensity (a.u.)
